Reference: the supplement of paper PMC10849652
The full data set covers some 8,800 targets. This sample favours those with a hit. About 0.5% of all pairs of compound and target were hits.

The targets below were run with CCN(CCCOc1ccc2c(Nc3cc(CC(=O)Nc4cccc(F)c4)[nH]n3)ncnc2c1)CCOP(=O)(O)O [barasertib] (assay: log2 fold change, soluble protein after heating vs DMSO (PISA); higher = thermal stabilisation; K562 lysate, 10 uM; active = over 0.2 and 3.5 SD of the protein, either way, in both replicates (recomputed)).
Method in brief: (§1)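 A 30 min treatment with 10 μM compound was applied to crude K562 extract at 1 mg/mL protein in PBS pH 7.4 with 1 mM MgCl2. Heating for 3 min spanned 48°C-58°C, after which aliquots were pooled, adjusted to 0.5% NP-40 at 4°C and spun at 21,000xg for 90 min. TMTpro 16plex LC-MS/MS of the supernatant, with channel sums equalised, gave values recorded as log-two fold change in thermal stability against solvent controls, from duplicates.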

Chain of UniProt Q9UBD5 (Q9UBD5 whole entry, looked up): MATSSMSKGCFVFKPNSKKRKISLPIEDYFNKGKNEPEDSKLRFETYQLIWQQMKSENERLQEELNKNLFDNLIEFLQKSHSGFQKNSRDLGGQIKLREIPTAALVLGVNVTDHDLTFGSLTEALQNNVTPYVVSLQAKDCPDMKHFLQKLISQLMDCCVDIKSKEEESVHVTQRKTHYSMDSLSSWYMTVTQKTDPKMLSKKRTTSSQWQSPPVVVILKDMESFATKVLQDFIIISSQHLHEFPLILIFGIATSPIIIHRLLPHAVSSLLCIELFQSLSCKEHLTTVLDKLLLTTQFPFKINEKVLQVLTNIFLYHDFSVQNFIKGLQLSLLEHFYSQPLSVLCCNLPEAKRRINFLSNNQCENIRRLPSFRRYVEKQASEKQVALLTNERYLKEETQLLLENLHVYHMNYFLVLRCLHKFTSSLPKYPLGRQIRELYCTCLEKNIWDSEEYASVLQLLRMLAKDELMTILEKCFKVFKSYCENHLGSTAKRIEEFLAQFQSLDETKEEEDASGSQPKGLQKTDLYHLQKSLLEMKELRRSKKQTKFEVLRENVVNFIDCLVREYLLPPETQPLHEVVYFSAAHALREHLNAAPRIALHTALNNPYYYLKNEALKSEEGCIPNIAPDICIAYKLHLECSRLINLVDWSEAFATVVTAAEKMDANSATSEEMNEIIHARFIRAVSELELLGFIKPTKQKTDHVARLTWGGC
Chain of UniProt P52948 (P52948 whole entry, looked up): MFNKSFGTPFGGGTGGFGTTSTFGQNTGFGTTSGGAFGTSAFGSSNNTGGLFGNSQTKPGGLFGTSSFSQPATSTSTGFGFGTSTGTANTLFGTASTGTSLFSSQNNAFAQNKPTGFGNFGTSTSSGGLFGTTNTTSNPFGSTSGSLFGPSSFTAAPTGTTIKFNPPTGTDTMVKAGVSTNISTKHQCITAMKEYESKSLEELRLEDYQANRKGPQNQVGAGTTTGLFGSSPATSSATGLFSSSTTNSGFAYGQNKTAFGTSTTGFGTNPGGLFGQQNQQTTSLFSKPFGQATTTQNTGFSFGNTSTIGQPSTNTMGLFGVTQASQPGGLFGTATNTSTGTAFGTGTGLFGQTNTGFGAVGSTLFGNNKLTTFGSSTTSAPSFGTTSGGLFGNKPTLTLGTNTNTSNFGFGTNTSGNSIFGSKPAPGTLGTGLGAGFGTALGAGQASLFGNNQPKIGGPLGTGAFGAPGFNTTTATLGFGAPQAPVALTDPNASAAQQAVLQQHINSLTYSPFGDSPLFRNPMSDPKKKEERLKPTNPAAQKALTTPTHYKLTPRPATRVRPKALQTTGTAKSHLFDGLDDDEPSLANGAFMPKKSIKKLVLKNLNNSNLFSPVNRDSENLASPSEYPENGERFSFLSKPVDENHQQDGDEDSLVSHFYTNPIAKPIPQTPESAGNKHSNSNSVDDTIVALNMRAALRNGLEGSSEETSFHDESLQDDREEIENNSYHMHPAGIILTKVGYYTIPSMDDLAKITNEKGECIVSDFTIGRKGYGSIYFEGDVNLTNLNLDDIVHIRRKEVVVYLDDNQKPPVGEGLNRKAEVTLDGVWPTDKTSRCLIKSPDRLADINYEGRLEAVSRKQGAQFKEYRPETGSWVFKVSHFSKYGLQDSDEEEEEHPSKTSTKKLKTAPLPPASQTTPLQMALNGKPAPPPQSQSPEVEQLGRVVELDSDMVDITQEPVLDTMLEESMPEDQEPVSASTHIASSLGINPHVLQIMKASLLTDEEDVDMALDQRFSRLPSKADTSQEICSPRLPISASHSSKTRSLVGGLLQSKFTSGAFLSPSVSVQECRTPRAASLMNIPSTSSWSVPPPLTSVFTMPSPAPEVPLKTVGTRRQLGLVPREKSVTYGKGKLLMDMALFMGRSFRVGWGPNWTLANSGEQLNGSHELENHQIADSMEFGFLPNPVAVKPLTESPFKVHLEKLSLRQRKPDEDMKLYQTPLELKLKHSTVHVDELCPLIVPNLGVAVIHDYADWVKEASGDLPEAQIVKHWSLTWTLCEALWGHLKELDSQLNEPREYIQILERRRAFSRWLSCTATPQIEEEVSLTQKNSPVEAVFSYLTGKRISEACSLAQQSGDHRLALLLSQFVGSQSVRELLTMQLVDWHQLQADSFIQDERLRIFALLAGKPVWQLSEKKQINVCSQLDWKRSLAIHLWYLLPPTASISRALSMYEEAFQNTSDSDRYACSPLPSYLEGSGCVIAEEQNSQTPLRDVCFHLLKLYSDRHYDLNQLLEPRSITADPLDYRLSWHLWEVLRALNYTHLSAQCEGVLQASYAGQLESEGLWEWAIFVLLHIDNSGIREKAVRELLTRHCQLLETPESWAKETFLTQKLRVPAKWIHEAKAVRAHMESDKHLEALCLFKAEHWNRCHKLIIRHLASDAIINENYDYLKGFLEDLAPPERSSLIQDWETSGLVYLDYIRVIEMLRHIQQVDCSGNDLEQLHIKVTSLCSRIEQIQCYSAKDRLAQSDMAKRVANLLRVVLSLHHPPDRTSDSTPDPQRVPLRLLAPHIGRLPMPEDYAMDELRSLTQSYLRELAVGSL
Chain of UniProt Q9NVE7 (Q9NVE7 whole entry, looked up): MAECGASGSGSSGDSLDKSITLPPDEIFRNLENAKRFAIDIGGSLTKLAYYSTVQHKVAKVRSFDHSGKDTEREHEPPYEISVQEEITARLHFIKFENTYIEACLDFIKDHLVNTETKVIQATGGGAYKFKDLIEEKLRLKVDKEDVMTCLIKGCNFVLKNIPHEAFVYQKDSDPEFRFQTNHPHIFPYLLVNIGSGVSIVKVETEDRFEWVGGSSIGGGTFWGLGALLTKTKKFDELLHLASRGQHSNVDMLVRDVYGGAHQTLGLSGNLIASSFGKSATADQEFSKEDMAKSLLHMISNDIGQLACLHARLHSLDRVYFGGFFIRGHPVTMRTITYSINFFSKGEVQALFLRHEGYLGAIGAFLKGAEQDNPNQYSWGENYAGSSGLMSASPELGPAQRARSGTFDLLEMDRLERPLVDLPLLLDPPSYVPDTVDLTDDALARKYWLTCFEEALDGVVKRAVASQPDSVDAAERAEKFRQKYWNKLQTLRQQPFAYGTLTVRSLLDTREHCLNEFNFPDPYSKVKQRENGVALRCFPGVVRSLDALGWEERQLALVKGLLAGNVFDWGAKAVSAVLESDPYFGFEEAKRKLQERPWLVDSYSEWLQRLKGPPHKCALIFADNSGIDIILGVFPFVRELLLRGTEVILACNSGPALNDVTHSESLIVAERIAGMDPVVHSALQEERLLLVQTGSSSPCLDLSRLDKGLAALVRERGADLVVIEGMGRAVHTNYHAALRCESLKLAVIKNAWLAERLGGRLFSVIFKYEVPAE
Chain of UniProt Q9Y5B6 (Q9Y5B6 whole entry, looked up): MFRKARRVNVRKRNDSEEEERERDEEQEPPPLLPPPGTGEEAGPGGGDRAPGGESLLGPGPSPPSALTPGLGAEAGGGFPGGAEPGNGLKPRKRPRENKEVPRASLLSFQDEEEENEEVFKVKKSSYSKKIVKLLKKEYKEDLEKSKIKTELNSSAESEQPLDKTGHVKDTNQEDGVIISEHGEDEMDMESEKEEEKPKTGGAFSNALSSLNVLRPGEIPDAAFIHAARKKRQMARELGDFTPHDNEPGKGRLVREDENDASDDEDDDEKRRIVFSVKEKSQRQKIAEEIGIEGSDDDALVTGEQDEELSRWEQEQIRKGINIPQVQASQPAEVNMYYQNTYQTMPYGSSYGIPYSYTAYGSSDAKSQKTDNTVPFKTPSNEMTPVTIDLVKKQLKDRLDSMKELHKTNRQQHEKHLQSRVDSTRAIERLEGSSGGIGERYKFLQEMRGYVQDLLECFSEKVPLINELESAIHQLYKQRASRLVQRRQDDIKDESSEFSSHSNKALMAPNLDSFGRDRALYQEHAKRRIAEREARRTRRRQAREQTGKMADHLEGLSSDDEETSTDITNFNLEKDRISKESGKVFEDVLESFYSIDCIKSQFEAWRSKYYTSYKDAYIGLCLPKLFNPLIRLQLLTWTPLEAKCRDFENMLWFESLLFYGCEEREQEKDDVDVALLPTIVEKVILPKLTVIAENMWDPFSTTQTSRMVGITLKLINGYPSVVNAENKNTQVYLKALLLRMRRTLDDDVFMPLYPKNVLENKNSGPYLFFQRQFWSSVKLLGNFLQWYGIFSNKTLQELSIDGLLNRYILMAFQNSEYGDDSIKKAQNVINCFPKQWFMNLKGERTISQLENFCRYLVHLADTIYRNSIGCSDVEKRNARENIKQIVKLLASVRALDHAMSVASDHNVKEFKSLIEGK
Chain of UniProt Q9NZT2 (Q9NZT2 whole entry, looked up): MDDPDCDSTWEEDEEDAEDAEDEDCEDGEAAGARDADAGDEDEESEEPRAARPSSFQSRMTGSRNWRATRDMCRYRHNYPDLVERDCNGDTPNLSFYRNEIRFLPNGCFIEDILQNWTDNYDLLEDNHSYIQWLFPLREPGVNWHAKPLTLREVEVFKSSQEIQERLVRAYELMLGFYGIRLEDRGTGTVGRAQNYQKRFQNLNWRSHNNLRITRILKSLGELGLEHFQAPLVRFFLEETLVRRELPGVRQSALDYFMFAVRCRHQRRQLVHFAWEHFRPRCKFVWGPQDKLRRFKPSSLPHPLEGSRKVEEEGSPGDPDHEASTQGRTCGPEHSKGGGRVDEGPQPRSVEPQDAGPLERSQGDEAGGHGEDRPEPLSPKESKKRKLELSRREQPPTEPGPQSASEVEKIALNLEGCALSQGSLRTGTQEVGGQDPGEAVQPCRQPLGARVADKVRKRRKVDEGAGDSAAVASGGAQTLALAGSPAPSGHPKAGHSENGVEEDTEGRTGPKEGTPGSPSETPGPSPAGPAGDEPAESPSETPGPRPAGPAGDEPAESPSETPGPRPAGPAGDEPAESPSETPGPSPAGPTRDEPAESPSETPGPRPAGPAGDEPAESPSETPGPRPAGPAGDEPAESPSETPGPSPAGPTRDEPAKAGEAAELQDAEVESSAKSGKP
Chain of UniProt Q15843 (Q15843 whole entry, looked up): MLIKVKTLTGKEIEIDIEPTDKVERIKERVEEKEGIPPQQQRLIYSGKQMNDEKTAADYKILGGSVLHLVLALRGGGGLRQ

log2 fold change, inactive:
NUMBL (UniProt Q9Y6R0) -0.005
OPA1 isoform 2 (UniProt O60313) 0.024
MTHFD1L (UniProt B7ZM99) -0.033
PARD3 (UniProt Q8TEW0) -0.123
NACC1 (UniProt Q96RE7) 0.039
NEDD8 (UniProt Q15843) 0.113
PANK4 (UniProt Q9NVE7) 0.054
NAA35 (UniProt Q5VZE5) -0.01
OGFR (UniProt Q9NZT2) 0.003
MTMR6 (UniProt Q9Y217) 0.018
OTC (UniProt P00480) 0.063
NELFCD (UniProt Q8IXH7) 0.047
NFATC2IP (UniProt Q8NCF5) 0.041
NUDT4 isoform 2 (UniProt Q9NZJ9) -0.05
NADK2 (UniProt Q4G0N4) 0.034
NUP98 (UniProt P52948) 0.02
NR3C1 isoform 3 (UniProt P04150) -0.385
PAXBP1 (UniProt Q9Y5B6) 0.07
NCAPD3 (UniProt P42695) 0.06
NPLOC4 isoform 2 (UniProt Q8TAT6) -0.019
N4BP2 (UniProt Q86UW6) -0.018
NCAPD2 (UniProt Q15021) 0.016
NCAPG (UniProt Q9BPX3) 0.018
NOSTRIN (UniProt Q8IVI9) 0.085
NUP160 (UniProt Q12769) 0.052
MT-CYB (UniProt P00156) -0.054
PARG (UniProt Q86W56) 0.008
OSGEP (UniProt Q9NPF4) 0.031
ORC3 isoform 2 (UniProt Q9UBD5) 0.022
MTHFD1, A0A384N5Y3 0.017
NAA38 isoform 2 (UniProt Q9BRA0) 0.09
NPTN (UniProt Q9Y639) 0.007
NUP133 (UniProt Q8WUM0) 0.01
MSI2 (UniProt Q96DH6) 0.009
PAN2 isoform 2 (UniProt Q504Q3) 0.03
NPM3 (UniProt O75607) -0.065

Each target was assayed with CC[C@@H]1C(=O)N(C)c2cnc(Nc3ccc(C(=O)NC4CCN(C)CC4)cc3OC)nc2N1C1CCCC1 in the same assay as above.
Method in brief: as §1

log2 fold change, inactive:
NUMBL (UniProt Q9Y6R0) -0.009
OPA1 isoform 2 (UniProt O60313) -0.057
MTHFD1L (UniProt B7ZM99) -0.111
PARD3 (UniProt Q8TEW0) -0.009
NACC1 (UniProt Q96RE7) -0.027
NEDD8 (UniProt Q15843) -0.003
PANK4 (UniProt Q9NVE7) -0.051
NAA35 (UniProt Q5VZE5) 0.05
OGFR (UniProt Q9NZT2) -0.012
MTMR6 (UniProt Q9Y217) 0.006
OTC (UniProt P00480) -0.246
NELFCD (UniProt Q8IXH7) 0.006
NFATC2IP (UniProt Q8NCF5) 0.033
NUDT4 isoform 2 (UniProt Q9NZJ9) 0.013
NADK2 (UniProt Q4G0N4) 0.078
NUP98 (UniProt P52948) -0.005
NR3C1 isoform 3 (UniProt P04150) -0.086
PAXBP1 (UniProt Q9Y5B6) -0.008
NCAPD3 (UniProt P42695) -0.013
NPLOC4 isoform 2 (UniProt Q8TAT6) 0.025
N4BP2 (UniProt Q86UW6) 0.029
NCAPD2 (UniProt Q15021) -0.027
NCAPG (UniProt Q9BPX3) -0.057
NOSTRIN (UniProt Q8IVI9) -0.178
NUP160 (UniProt Q12769) -0.106
MT-CYB (UniProt P00156) 0
PARG (UniProt Q86W56) -0.027
OSGEP (UniProt Q9NPF4) -0.059
ORC3 isoform 2 (UniProt Q9UBD5) -0.036
MTHFD1, A0A384N5Y3 -0.06
NAA38 isoform 2 (UniProt Q9BRA0) -0.012
NPTN (UniProt Q9Y639) 0.032
NUP133 (UniProt Q8WUM0) -0.028
MSI2 (UniProt Q96DH6) 0.016
PAN2 isoform 2 (UniProt Q504Q3) 0.041
NPM3 (UniProt O75607) 0.058
